In all, about 5,500 compounds went through this assay and about 2,000 (36%) were called active. Not shown: some 18% with an inconclusive outcome. The list shows a part of the results. A number with no mark means an inactive call. Rule as the data show it: active = normalized growth mostly below about 0.91 (no sharp cut-off); inconclusive = no clear call, values can overlap the other calls; inactive = mostly above about 0.92.
Assay: chemical genetic growth profiling, strain panel (AID 1159580);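 also: tested at 20 µM; growth read once vehicle control cultures reached saturation at 30 °C; 1 = growth at the plate median or of vehicle wells; lower values mean less growth of the strain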
Details: growth OD

CC(C)c1nc(N(C)S(C)(=O)=O)nc(-c2ccc(F)cc2)c1/C=C/[C@@H](O)C[C@@H](O)CC(=O)O
normalized growth (S. cerevisiae deletion strains, locus YJR075W, strain HOC1, hits give low values): 0.996
normalized growth (S. cerevisiae deletion strains, locus YKL009W, strain mrt4, hits give low values): 1.01
normalized growth (S. cerevisiae deletion strains, locus YKL068W, hits give low values): 1.03
normalized growth (S. cerevisiae deletion strains, locus YKL085W, strain MDH1 (second series), hits give low values): 0.992
normalized growth (S. cerevisiae deletion strains, locus YKL085W, strain MDH1, hits give low values): 0.992
normalized growth (S. cerevisiae deletion strains, locus YKL160W, strain elf1, hits give low values): 0.994
normalized growth (S. cerevisiae deletion strains, locus YKL190W, strain CNB1, hits give low values): 1.01
normalized growth (S. cerevisiae deletion strains, locus YKR001C, strain vps1, hits give low values): 1.03
normalized growth (S. cerevisiae deletion strains, locus YKR026C, strain gcn3, hits give low values): 1.02
normalized growth (S. cerevisiae deletion strains, locus YKR091W, strain srl3, hits give low values): 1.01
normalized growth (S. cerevisiae deletion strains, locus YLL001W, strain dnm1, hits give low values): 1.03
normalized growth (S. cerevisiae deletion strains, locus YLL026W, hits give low values): 1.01
normalized growth (S. cerevisiae deletion strains, locus YLL041C, strain sdh2, hits give low values): 0.9 (active)
normalized growth (S. cerevisiae deletion strains, locus YLR027C, strain aat2, hits give low values): 1.01
normalized growth (S. cerevisiae deletion strains, locus YLR039C, strain RIC1, hits give low values): 1.31
normalized growth (S. cerevisiae deletion strains, locus YLR058C, strain SHM2, hits give low values): 1
normalized growth (S. cerevisiae deletion strains, locus YLR102C, strain apc9, hits give low values): 1.02
normalized growth (S. cerevisiae deletion strains, locus YLR113W, strain HOG1, hits give low values): 0.232 (active)
normalized growth (S. cerevisiae deletion strains, locus YLR221C, strain rsa3, hits give low values): 1.06
normalized growth (S. cerevisiae deletion strains, locus YLR258W, strain gsy2, hits give low values): 1.01
normalized growth (S. cerevisiae deletion strains, locus YLR262C, strain YPT6 (second series), hits give low values): 1.1
normalized growth (S. cerevisiae deletion strains, locus YLR262C, strain YPT6, hits give low values): 1.26
normalized growth (S. cerevisiae deletion strains, locus YLR268W, strain sec22, hits give low values): 0.994
normalized growth (S. cerevisiae deletion strains, locus YLR320W, strain mms22, hits give low values): 1.01
normalized growth (S. cerevisiae deletion strains, locus YLR330W, strain CHS5, hits give low values): 0.999
normalized growth (S. cerevisiae deletion strains, locus YLR342W, strain FKS1 (second series), hits give low values): 1.03
normalized growth (S. cerevisiae deletion strains, locus YLR342W, strain FKS1, hits give low values): 1.03
normalized growth (S. cerevisiae deletion strains, locus YLR357W, strain rsc2, hits give low values): 0.994
normalized growth (S. cerevisiae deletion strains, locus YLR370C, strain arc18, hits give low values): 1.03
normalized growth (S. cerevisiae deletion strains, locus YLR371W, strain rom2, hits give low values): 1.01
normalized growth (S. cerevisiae deletion strains, locus YLR384C, strain iki3, hits give low values): 1
normalized growth (S. cerevisiae deletion strains, locus YLR418C, strain cdc73, hits give low values): 1
normalized growth (S. cerevisiae deletion strains, locus YML016C, strain PPZ1, hits give low values): 0.999
normalized growth (S. cerevisiae deletion strains, locus YML032C, strain rad52, hits give low values): 1.01
normalized growth (S. cerevisiae deletion strains, locus YML120C, strain ndi1, hits give low values): 1.02
normalized growth (S. cerevisiae deletion strains, locus YML124C, strain tub3, hits give low values): 0.997
normalized growth (S. cerevisiae deletion strains, locus YMR058W, strain fet3, hits give low values): 1.02
normalized growth (S. cerevisiae deletion strains, locus YMR078C, strain ctf18, hits give low values): 1.01
normalized growth (S. cerevisiae deletion strains, locus YMR125W, strain sto1, hits give low values): 1.02
normalized growth (S. cerevisiae deletion strains, locus YMR129W, hits give low values): 1.04
normalized growth (S. cerevisiae deletion strains, locus YMR205C, strain PFK2, hits give low values): 1.02
normalized growth (S. cerevisiae deletion strains, locus YMR223W, strain ubp8, hits give low values): 1.01
normalized growth (S. cerevisiae deletion strains, locus YMR231W, strain pep5, hits give low values): 0.958
normalized growth (S. cerevisiae deletion strains, locus YMR263W, strain SAP30, hits give low values): 0.994
normalized growth (S. cerevisiae deletion strains, locus YMR307W, strain GAS1, hits give low values): 1.01
normalized growth (S. cerevisiae deletion strains, locus YNL067W, strain RPL9B, hits give low values): 0.989
normalized growth (S. cerevisiae deletion strains, locus YNL071W, strain lat1, hits give low values): 1.01
normalized growth (S. cerevisiae deletion strains, locus YNL128W, strain TEP1, hits give low values): 0.988
normalized growth (S. cerevisiae deletion strains, locus YNL153C, strain GIM3, hits give low values): 0.989
normalized growth (S. cerevisiae deletion strains, locus YNL183C, strain NPR1, hits give low values): 0.0704 (active)
normalized growth (S. cerevisiae deletion strains, locus YNL209W, strain ssb2, hits give low values): 1.02
normalized growth (S. cerevisiae deletion strains, locus YNL233W, strain BNI4, hits give low values): 0.988
normalized growth (S. cerevisiae deletion strains, locus YNL248C, strain rpa49, hits give low values): 1.02
normalized growth (S. cerevisiae deletion strains, locus YNL250W, strain rad50, hits give low values): 0.982
normalized growth (S. cerevisiae deletion strains, locus YNL271C, strain bni1, hits give low values): 0.976
normalized growth (S. cerevisiae deletion strains, locus YNL298W, strain CLA4, hits give low values): 1.02
normalized growth (S. cerevisiae deletion strains, locus YNL307C, strain MCK1, hits give low values): 1.02
normalized growth (S. cerevisiae deletion strains, locus YNL322C, strain KRE1 (second series), hits give low values): 1.03
normalized growth (S. cerevisiae deletion strains, locus YNL322C, strain KRE1, hits give low values): 1
normalized growth (S. cerevisiae deletion strains, locus YNR049C, strain mso1, hits give low values): 1.02
normalized growth (S. cerevisiae deletion strains, locus YNR052C, strain pop2, hits give low values): 0.929
normalized growth (S. cerevisiae deletion strains, locus YOL006C, strain TOP1, hits give low values): 1.01
normalized growth (S. cerevisiae deletion strains, locus YOL012C, strain htz1): 0.882
normalized growth (S. cerevisiae deletion strains, locus YOL147C, strain pex11, hits give low values): 1.01
normalized growth (S. cerevisiae deletion strains, locus YOR001W, strain rrp6, hits give low values): 1.01
normalized growth (S. cerevisiae deletion strains, locus YOR061W, strain CKA2, hits give low values): 0.994
normalized growth (S. cerevisiae deletion strains, locus YOR069W, strain VPS5, hits give low values): 1.01
normalized growth (S. cerevisiae deletion strains, locus YOR070C, strain gyp1, hits give low values): 1.01
normalized growth (S. cerevisiae deletion strains, locus YOR080W, strain dia2, hits give low values): 1.01
normalized growth (S. cerevisiae deletion strains, locus YOR083W, strain WHI5, hits give low values): 0.996
normalized growth (S. cerevisiae deletion strains, locus YOR106W, strain vam3, hits give low values): 1.02
normalized growth (S. cerevisiae deletion strains, locus YOR136W, strain idh2, hits give low values): 1
normalized growth (S. cerevisiae deletion strains, locus YOR144C, strain elg1, hits give low values): 1
normalized growth (S. cerevisiae deletion strains, locus YOR184W, strain ser1, hits give low values): 0.997
normalized growth (S. cerevisiae deletion strains, locus YOR231W, strain MKK1, hits give low values): 0.124 (active)
normalized growth (S. cerevisiae deletion strains, locus YOR265W, strain rbl2, hits give low values): 1.01
normalized growth (S. cerevisiae deletion strains, locus YOR270C, strain vph1, hits give low values): 0.975
normalized growth (S. cerevisiae deletion strains, locus YOR290C, strain snf2, hits give low values): 1
normalized growth (S. cerevisiae deletion strains, locus YOR316C, strain cot1, hits give low values): 1.01
normalized growth (S. cerevisiae deletion strains, locus YPL051W, strain arl3, hits give low values): 1.02
normalized growth (S. cerevisiae deletion strains, locus YPL055C, strain LGE1, hits give low values): 0.998
normalized growth (S. cerevisiae deletion strains, locus YPL078C, strain atp4, hits give low values): 1.02
normalized growth (S. cerevisiae deletion strains, locus YPL106C, strain sse1, hits give low values): 1.03
normalized growth (S. cerevisiae deletion strains, locus YPL240C, strain hsp82, hits give low values): 0.992
normalized growth (S. cerevisiae deletion strains, locus YPL241C, strain CIN2, hits give low values): 1.01
normalized growth (S. cerevisiae deletion strains, locus YPL256C, strain CLN2, hits give low values): 0.162 (active)
normalized growth (S. cerevisiae deletion strains, locus YPR119W, strain clb2, hits give low values): 0.998
normalized growth (S. cerevisiae deletion strains, locus YPR141C, strain kar3, hits give low values): 1.01
normalized growth (S. cerevisiae deletion strains, locus YPR163C, strain tif3, hits give low values): 1.01
normalized growth (S. cerevisiae deletion strains, locus YPR167C, strain met16, hits give low values): 1
normalized growth (S. cerevisiae deletion strains, strain wtn01, hits give low values): 1
normalized growth (S. cerevisiae strains, strain wild type, hits give low values): 0.994
